# PubChem BioAssay (NCI)
# Compounds without any hit were thinned out: in the full panel of roughly 79,000, 15% have a hit. Values without a mark were called inactive. The source made the active and inactive calls. Cut-off read from the data, not from the text of the source: active = growth inhibition above about 70%; inactive = the rest. Where a SMILES comes first, the peptide text is derived from it.
# Tests used:
# [1] = NCI Yeast Anticancer Drug Screen. Data for the rad50 strain (AID 155);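 note: 0% = growth of vehicle-only cultures of the same strain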; settings: S. cerevisiae rad50 strain growth inhibition; at 50.0 µM; active compounds read high
# Outline: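 Relative growth inhibition (compound vs vehicle) was measured in yeast with a defined repair-gene alteration.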
# [2] = NCI Yeast Anticancer Drug Screen. Data for the mec2-1 strain (AID 157); settings: S. cerevisiae mec2-1 strain, at 50.0 µM, active compounds read high
# Outline: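 Using mec2-1 yeast: add compound, measure growth, express inhibition versus vehicle-treated cultures.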
# [3] = NCI Yeast Anticancer Drug Screen. Data for the sgs1 mgt1 strain (AID 161);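 note: 0% = growth of cultures given vehicle only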; settings: S. cerevisiae sgs1 mgt1 strain, at 50.0 µM, active compounds read high
# Outline: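 Percent growth inhibition was derived by comparing compound-exposed mutant yeast with vehicle-exposed cultures. The strain carries alterations in DNA damage repair.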
# [4] = NCI Yeast Anticancer Drug Screen. Data for the cln2 rad14 strain (AID 165);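 note: 0% = growth equal to vehicle treated cultures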; settings: S. cerevisiae cln2 rad14 strain, at 50.0 µM, active compounds read high
# Outline: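 Yeast strain cln2 rad14, bearing defects in cell cycle control and DNA repair, serves as the test system; values reflect growth inhibition compared with vehicle.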
# [5] = NCI Yeast Anticancer Drug Screen. Data for the bub3 strain (AID 167); settings: S. cerevisiae bub3 mutant strain, at 50.0 µM, active compounds read high
# Outline: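 Screening used yeast with an engineered genetic alteration affecting cell cycle control. Compound-exposed cultures were compared with vehicle cultures, and reduced growth was taken as inhibition.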
# [6] = NCI Yeast Anticancer Drug Screen. Data for the mlh1 rad18 strain (AID 175); settings: S. cerevisiae mlh1 rad18 strain growth inhibition; at 50.0 µM; active compounds read high
# Outline: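 Steps: expose repair-defective yeast to compound; measure growth; express inhibition against vehicle-treated controls.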
SMILES,growth inhibition [1],growth inhibition [2],growth inhibition [3],growth inhibition [4],growth inhibition [5],growth inhibition [6]
COc1cc2c(cc1OC)C(=O)CC2,-12.7%,-10.9%,-19.7%,-5.25%,-4.2%,0.15%
C/C=C\C=C\C(=O)O,-30.4%,-17%,-38.3%,4.3%,-19.8%,-31.9%
Cc1ccc(C(C)(C#N)Nc2ccccc2)cc1 (stereo unspecified),-7.05%,-1.8%,-8.2%,-25.2%,-11.2%,-0.45%
CCCCCCCCCCCCOc1ccc(F)cc1C,6%,-1.15%,0.45%,4.6%,10.7%,13.4%
CC(=O)Nc1ccc(/C=N/Nc2c3ccccc3nc3ccccc23)cc1,-3.3%,13.8%,0.3%,-4.4%,6.75%,0.4%
CCOP(=O)(OCC)/C(C#N)=C\c1ccc(OC(C)=O)cc1,-6.15%,-30.1%,-9%,23.5%,-25.6%,-31.9%
CC1CC[C@]2(C(=O)O)CCC3(COC(=O)/C=C\c4ccc(O)cc4)C(=CCC4[C@@]5(C)CC[C@H](O)C(C)(C)C5CC[C@]43C)[C@@H]2[C@H]1C (stereo partly specified),-1.9%,1.35%,-1.65%,5.55%,-3.1%,-17.8%
CCN(CC)C(N)=Nc1cc2ccccc2c2ccccc12,-16.5%,-22.8%,-16.9%,-45.5%,8.55%,5.25%
COc1ccc2ccccc2c1C1/C(=N/O)CCc2ccccc21 (stereo unspecified),30.4%,15.2%,12.2%,-37.3%,10.6%,14.7%
CC1CCN(C(=O)C(c2ccccc2)c2ccccc2)CC1,27%,-7.05%,-3.1%,-18.8%,1.2%,-4.75%
CCN(CC)CC(O)c1ccc2c(ccc3ccccc32)c1 (stereo unspecified),12.5%,-5%,9.2%,-32%,-3.45%,12%
COc1ccc(-c2c(C#N)c(S)n(C3OC(COC(C)=O)C(OC(C)=O)C(OC(C)=O)C3OC(C)=O)c(=O)c2C#N)cc1 (stereo unspecified),-18.1%,-12.2%,-6.3%,-16.3%,16.4%,14%
COc1ccc(CNC(=O)C2C(=O)C(=O)N(Cc3ccc(OC)c(OC)c3)C2=O)cc1OC (stereo unspecified),20.8%,-5.45%,-0.9%,17.1%,-1.25%,14.7%
Cn1cnc([N+](=O)[O-])c1Sc1ccccc1C(=O)O,-2.7%,-0.15%,-23.1%,23.6%,-0.35%,-12.1%
Cc1cc(C)c(SSc2c(C)cc(C)cc2C)c(C)c1,-7.8%,-8.65%,-3.9%,-15.6%,7.6%,-1.6%
O=NC1C2CCC(C2)C1N=O.[Co].[c-]1[c-][c-][cH-][c-]1 (stereo unspecified),9.4%,6.45%,4.7%,20.4%,13.6%,27.9%
COC(=O)c1cccc(Cl)c1C(=O)c1ccc(C)cc1C,-25%,-8.3%,-9.1%,-52.9%,31.1%,11.4%
CN(CCc1ccccn1)/[N+]([O-])=N/O (tested in a mixture with another compound),-30.8%,-36.9%,4.15%,11.2%,-3.35%,-4.65%
CN(C)CC1CCCC(CN(C)C)C1=NOC(=O)c1ccccc1 (stereo unspecified),-8.15%,-33.8%,-2.3%,-21.4%,8.05%,-27.8%
N#CC1C[C@@H]2CC3(CCC2CN1C(=O)c1ccccc1)OCCO3 (stereo partly specified),8.25%,-9.6%,-12.1%,-24.6%,0.9%,-14%
CCNC(=O)OCCN(C)CCOC(=O)NCC,-10%,9.55%,-4.15%,-20%,-7.7%,-0.7%

SMILES,growth inhibition [1],growth inhibition [2],growth inhibition [3],growth inhibition [4],growth inhibition [5],growth inhibition [6]
Cn1c2ccccc2n2c(=O)c3c(c(C#N)c12)CCCC3,-31.1%,-35.2%,-3.1%,-0.35%,-20.6%,-21.7%
CCN1C(=O)CS/C1=N/NC(=O)C(O)(c1ccccc1)C1C=CC=CC1 (stereo unspecified),-9.6%,-21.1%,2.6%,10.3%,0.25%,4.75%
Fc1ccc(C(c2ccc(F)cc2)C(F)(F)F)cc1,8.65%,-20.3%,24.9%,10.8%,13.7%,13.4%
CC(C)CC(N)C(=O)NC(C)C(=O)NC(CC(C)C)C(=O)O (stereo not drawn) (H-Leu-Ala-Leu-OH; configuration not given here),5.95%,21.4%,10.9%,1.9%,0.5%,-3.1%
Oc1cc(CN2CCOCC2)c(O)c(CN2CCOCC2)c1,14.7%,8.95%,21.1%,20%,7.7%,24.6%
CC1CCN(C(=O)c2cc(Nc3ccnc4cc(Cl)ccc34)ccc2O)CC1,-2.05%,-3.4%,-6.65%,-4.35%,-3.9%,7.6%
CCOC(=O)c1nc[nH]c1C(=O)OCC,17.5%,-7.25%,-6.1%,11%,-1.35%,12%
O=C(CCOP(=O)(NCCCl)NCCCl)c1ccccc1,5.2%,-14.8%,0.25%,7.25%,-11.7%,24%
Cc1ccc2c(c1)NC(c1ccc(C(=O)O)cc1)c1cccn1-2 (stereo unspecified),29.7%,8.95%,0.45%,7.7%,19.3%,23.2%
CCSC(SCC)[C@H](NC(C)=O)[C@@H](O)[C@H](O)[C@H](O)CO,-6.8%,-12.2%,-8.85%,0.1%,2.85%,-12.3%
NC(=O)C(C(N)=O)c1ccnc2ccccc12,8.6%,-2.65%,-16%,-16.8%,-2.1%,10.9%
Cc1ccc(F)c2[nH]c(-c3ccccc3)cc(=O)c12,14.9%,3.45%,-1.2%,-5.95%,8%,12%
C=CCCc1cc(OC)ccc1C(=O)C(C)C,4.3%,-17.8%,-20.1%,-20.8%,0.2%,-12.6%
COC12COC(=O)C1C(c1ccc3c(c1)OCO3)c1cc3c(cc1O2)OCO3 (stereo unspecified),21.8%,-0.6%,11.5%,8.95%,17.4%,-4.7%
C#CCNC(=O)NC(CCCCNC(=O)OCc1ccccc1)C(=O)OCc1ccccc1 (stereo unspecified),-7.05%,2.9%,-10.8%,10.3%,3.55%,-4.8%
C=CCC1=C2CCCCC2CCC1=O (stereo unspecified),-5.7%,-27.8%,-15.9%,3.3%,-11%,4.95%
CC(C)(O)C#Cc1ccccc1,-0.85%,-8.2%,-0.95%,-24.8%,-9.5%,11.1%
COC(=O)c1nnn(-c2ccc(Cl)cc2Cl)c1N,-6.35%,-18%,-14.6%,6.3%,-19.3%,14%
C=C(C(=O)O)C1CC[C@@]2(C)CCC[C@@](C)(O)C2C1 (stereo partly specified),21.1%,-5.8%,-7.75%,10.8%,-3.35%,25.6%
Cc1ccc(Cl)cc1NC(=O)C(Br)C(Br)C(=O)O (stereo unspecified),93.2% (active),99.4% (active),99.5% (active),90.2% (active),99% (active),98.8% (active)
